Measured values reported in the supplement of paper PMC10338343.
± gives the standard deviation.

Experiments:
[1] = system: MILI (PIWIL2) piRISC loaded with L1MC piRNA (26 nt); assay: pre-steady-state target cleavage rate (min^-1); guide: L1MC piRNA 5'p-UAACUAAAUACUAUGCAAGCUGUAGG; higher = faster piRNA-guided slicing of the target
How it was run: (§1)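 With or without 500 nM GTSF1 partner protein, 1 nM active affinity-purified piRISC carrying one synthetic guide was mixed with 0.1 nM transcribed, DNA-blocked target RNA library in HEPES–potassium acetate buffer at 33 °C for 0–8 or 0–960 min. Uncleaved targets were sequenced and normalised to depth and to weakly complementary targets, three trials were pooled, and k3 was capped at 0.0001 min^-1. The pre-steady-state cleavage rate came from a burst-and-steady-state fit.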

[2] = system: EfPiwi piRISC loaded with L1MC piRNA (26 nt); assay: pre-steady-state target cleavage rate (min^-1); auxiliary factor: 500 nM Ephydatia muelleri Gtsf1; guide: L1MC piRNA 5'p-UAACUAAAUACUAUGCAAGCUGUAGG; MIWI and MILI are mouse PIWI proteins and EfPiwi is from a freshwater sponge; tags in brackets are library labels; higher = faster piRNA-guided slicing of the target
How it was run: as §1

[3] = auxiliary factor: 500 nM mouse GTSF1
[4] = auxiliary factor: none (no GTSF1)

Row | Sequence | pre-steady-state target cleavage rate [1, 3] | pre-steady-state target cleavage rate [1, 4] | pre-steady-state target cleavage rate [2]
1 | UCCUGGAUGUACUUGCAUAGUAUUUAGUUA | 0.0966 ± 0.016 | 0.0107 ± 0.0025 | 0.00383 ± 0.0029
2 | UCCUGGAUGAGCUUGCAUAGUAUUUAGUUC [g2:g21:cont:t1C] | 0.166 ± 0.014 | 0.00562 ± 0.0029 | 0.039 ± 0.01
3 | UCCUGGAUGUCCUUGCAUAGUAGUUAGUUA | 0.13 ± 0.036 | 0.00421 ± 0.002 | 0.00555 ± 0.0031
4 | UCCUGCUACAGCUUGCAUGUAUUUAGUUA | 0.104 ± 0.02 | 0.00362 ± 0.0023 | 0.00438 ± 0.0028
5 | UCCUGGAAUCAGCUUGCAUAGUAUUUAGUUA | 0.278 ± 0.021 | 0.016 ± 0.0034 | 0.0198 ± 0.0068
6 | UCCUGGAUGAGCUUACAUAGUAUUUAGUUA | 0.153 ± 0.019 | 0.00591 ± 0.0023 | 0.00581 ± 0.0024
7 | UCCUGCUACAGCUUGCAUAGUAUAUAGUUA | 0.227 ± 0.029 | 0.00382 ± 0.0029 | 0.00448 ± 0.0019
8 | UCCUCCUACAGCAUGCAUAGUUUUUAGUUA | 0.0554 ± 0.01 | 0.00447 ± 0.002 | 0.00379 ± 0.0028
9 | UCCUCCUACAGCUUGCUAAGUAUUUAGUUA | 0.17 ± 0.012 | 0.00586 ± 0.0019 | 0.00593 ± 0.0039
10 | UCCUGGAUGAGCGUGCAUAGUAUUUAGUUA | 0.186 ± 0.018 | 0.0113 ± 0.003 | 0.0239 ± 0.0062
11 | UCCUGCUACAGCUUGCAUAGUACUUAGUUA | 0.233 ± 0.026 | 0.00719 ± 0.0026 | 0.00608 ± 0.0018
12 | UCCUGCUACAGCUUCGAUAGUAUUUAGUUA | 0.253 ± 0.02 | 0.00716 ± 0.002 | 0.00756 ± 0.0026
13 | UCCUGCUACAGCAUGGAUAGUAUUUAGUUA | 0.257 ± 0.021 | 0.00639 ± 0.0031 | 0.00804 ± 0.0023
14 | UCCUCGUACAGCUUGCAUAGUAUUUAGUAA | 0.24 ± 0.014 | 0.00621 ± 0.0022 | 0.00794 ± 0.0029
15 | UCCUGGAUCAGGUUGGAUAGUAUUUAGUUA | 0.164 ± 0.013 | 0.0112 ± 0.0027 | 0.00425 ± 0.003
16 | UCCUGGUACAGCUAGCAAAGUAUUUAGUUA | 0.102 ± 0.013 | 0.0127 ± 0.0033 | 0.00688 ± 0.0029
17 | UCCUCCUGCAGCUUGCAUAGUAUUUAGUUA | 0.301 ± 0.018 | 0.0088 ± 0.0027 | 0.103 ± 0.024
18 | UCCUGGAUGUGCGUGCAUAGUAUUUAGUUA | 0.107 ± 0.012 | 0.0107 ± 0.0032 | 0.00405 ± 0.0027
19 | UCCUGGAUCAGCUCUGCAUAGUAUUUAGUUA | 0.246 ± 0.024 | 0.00786 ± 0.0034 | 0.101 ± 0.023
20 | UCCUGCUACAGACUUGCAUAGUAUUUAGUUA | 0.169 ± 0.018 | 0.00767 ± 0.0021 | 0.00603 ± 0.0024
21 | UCCUGGAUCAGCAAGCAUAGUAUUUAGUUA | 0.231 ± 0.021 | 0.00449 ± 0.0021 | 0.0107 ± 0.0038
22 | UCCUGCUACAGCAUGCUUAGUAUUUAGUUA | 0.255 ± 0.017 | 0.00606 ± 0.0028 | 0.0122 ± 0.0038
23 | UCCUGGAUGAGUUUGCAUAGUAUUUAGUUA | 0.17 ± 0.023 | 0.0059 ± 0.0028 | 0.0219 ± 0.006
24 | UCCUGGAACAGCAUGCAUAGUAUAUAGUUA | 0.247 ± 0.025 | 0.0058 ± 0.0025 | 0.0106 ± 0.005
25 | UCCUGGAACAGCUUGCAUAGUACUUAGUUA | 0.243 ± 0.018 | 0.0101 ± 0.0024 | 0.0218 ± 0.0069
26 | UCCUGGAUGAGCUUGCAUAGUAUUUAGGUUA | 0.195 ± 0.028 | 0.0044 ± 0.0031 | 0.0031 ± 0.002
